Assay results reported in ChEMBL document CHEMBL3988442, “University of Dundee, Small-Polar-MMV Screening Library” (2021).
For some of these results: Results with a measured potency or affinity are listed apart.

Experiments:
Design in all cases: scale not given: direction of the effect not stated beside the values
[1] = molecular target: Protein translocase subunit SecA (Escherichia coli (strain K12)) (UniProt P10408); assay: Assay to Identify E. coli SecA ATPase Inhibitors; assay type: functional; settings: 30 µM
Protein translocase subunit SecA (Escherichia coli (strain K12)), sequence (P10408 whole entry): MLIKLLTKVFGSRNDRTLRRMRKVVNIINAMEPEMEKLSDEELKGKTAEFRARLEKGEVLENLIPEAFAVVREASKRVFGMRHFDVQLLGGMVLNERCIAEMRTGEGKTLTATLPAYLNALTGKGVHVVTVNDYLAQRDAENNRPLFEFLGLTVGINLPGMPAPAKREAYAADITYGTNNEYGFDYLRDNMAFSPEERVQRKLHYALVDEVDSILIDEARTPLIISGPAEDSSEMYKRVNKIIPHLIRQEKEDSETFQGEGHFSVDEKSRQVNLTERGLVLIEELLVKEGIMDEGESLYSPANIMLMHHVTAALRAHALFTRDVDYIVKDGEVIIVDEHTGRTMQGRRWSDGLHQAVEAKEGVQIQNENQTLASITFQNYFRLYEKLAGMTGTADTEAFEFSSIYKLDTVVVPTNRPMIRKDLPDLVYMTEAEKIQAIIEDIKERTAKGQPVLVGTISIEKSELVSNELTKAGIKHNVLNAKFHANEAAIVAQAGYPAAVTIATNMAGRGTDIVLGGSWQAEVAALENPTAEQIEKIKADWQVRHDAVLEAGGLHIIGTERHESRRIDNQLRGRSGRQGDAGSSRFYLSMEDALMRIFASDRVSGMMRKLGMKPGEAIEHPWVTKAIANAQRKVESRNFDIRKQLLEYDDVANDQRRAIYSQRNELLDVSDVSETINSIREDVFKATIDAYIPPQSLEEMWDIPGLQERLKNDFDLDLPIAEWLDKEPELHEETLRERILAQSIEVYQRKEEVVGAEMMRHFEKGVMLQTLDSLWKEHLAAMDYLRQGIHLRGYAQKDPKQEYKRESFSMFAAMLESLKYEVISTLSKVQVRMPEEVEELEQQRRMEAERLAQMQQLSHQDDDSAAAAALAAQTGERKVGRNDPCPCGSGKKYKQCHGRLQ

[2] = molecular target: T1, Ubiquitin-activating enzyme e1, putative (Leishmania donovani (strain BPK282A1)) (UniProt E9BSI1); assay: Leishmania donovani Ubiquitin Activating Enzyme (LdE1); assay type: functional; settings: 30 µM
T1 sequence (whole entry): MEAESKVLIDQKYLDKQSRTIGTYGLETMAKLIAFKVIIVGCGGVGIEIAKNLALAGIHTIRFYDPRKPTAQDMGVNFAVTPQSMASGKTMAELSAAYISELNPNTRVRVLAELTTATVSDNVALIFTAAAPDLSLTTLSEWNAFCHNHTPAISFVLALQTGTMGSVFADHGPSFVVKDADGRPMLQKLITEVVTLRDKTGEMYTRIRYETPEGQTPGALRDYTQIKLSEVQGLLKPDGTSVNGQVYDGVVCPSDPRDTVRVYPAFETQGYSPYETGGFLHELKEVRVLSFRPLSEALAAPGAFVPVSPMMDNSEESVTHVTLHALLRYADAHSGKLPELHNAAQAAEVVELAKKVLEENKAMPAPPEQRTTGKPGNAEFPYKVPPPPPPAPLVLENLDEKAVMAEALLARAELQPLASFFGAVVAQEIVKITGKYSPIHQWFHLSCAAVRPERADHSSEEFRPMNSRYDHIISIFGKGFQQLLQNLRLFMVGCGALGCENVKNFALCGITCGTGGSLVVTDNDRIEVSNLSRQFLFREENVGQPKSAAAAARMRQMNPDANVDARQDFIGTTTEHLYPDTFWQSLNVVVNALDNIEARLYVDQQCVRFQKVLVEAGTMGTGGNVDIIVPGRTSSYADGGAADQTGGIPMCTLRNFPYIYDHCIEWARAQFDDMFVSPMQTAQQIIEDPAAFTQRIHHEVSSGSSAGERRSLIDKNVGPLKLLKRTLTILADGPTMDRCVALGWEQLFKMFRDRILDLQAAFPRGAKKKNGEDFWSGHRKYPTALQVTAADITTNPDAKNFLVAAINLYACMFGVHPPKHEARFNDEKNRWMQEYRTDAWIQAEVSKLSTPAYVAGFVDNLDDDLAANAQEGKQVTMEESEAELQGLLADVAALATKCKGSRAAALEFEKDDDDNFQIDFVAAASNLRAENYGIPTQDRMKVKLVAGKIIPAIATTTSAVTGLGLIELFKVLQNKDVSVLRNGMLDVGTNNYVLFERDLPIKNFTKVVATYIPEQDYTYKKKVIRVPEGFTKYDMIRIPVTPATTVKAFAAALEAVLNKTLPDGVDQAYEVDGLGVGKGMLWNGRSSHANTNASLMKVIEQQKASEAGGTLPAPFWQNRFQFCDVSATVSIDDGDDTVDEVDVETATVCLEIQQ

[3] = molecular target: Sialic acid-binding Ig-like lectin 9 (Homo sapiens) (UniProt Q9Y336); assay: Hs-Siglec9 ALPHAscreen SOP 20170721; settings: 10 µM
Sialic acid-binding Ig-like lectin 9 (Homo sapiens), sequence (Q9Y336 whole entry): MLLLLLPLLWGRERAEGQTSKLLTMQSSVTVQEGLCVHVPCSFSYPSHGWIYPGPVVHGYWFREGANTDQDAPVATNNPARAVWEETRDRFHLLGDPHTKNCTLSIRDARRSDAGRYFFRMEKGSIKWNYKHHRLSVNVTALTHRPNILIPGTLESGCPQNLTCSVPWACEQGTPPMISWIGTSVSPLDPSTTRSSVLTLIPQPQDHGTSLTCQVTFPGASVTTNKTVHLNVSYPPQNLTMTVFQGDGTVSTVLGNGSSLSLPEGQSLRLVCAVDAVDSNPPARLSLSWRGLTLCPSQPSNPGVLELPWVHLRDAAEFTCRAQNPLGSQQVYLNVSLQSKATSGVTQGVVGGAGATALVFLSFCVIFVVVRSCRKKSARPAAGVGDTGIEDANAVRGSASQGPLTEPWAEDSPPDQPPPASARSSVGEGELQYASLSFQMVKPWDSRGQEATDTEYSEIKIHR

Trypanosoma cruzi = assay: Trypanosoma cruzi phosphomannomutase and mannose-1-phosphate guanylyltransferase assay; assay type: functional; settings: 10 µM
[4] = molecular target: T2, Arginase-2, mitochondrial (Homo sapiens) (UniProt P78540); assay: in vitro enzyme assay to detect the production of urea directly proportional to the activity of Arginase II; assay type: functional; settings: 33.3 µM; note: in the data most compounds retested in dose-response had high values
T2 sequence (whole entry): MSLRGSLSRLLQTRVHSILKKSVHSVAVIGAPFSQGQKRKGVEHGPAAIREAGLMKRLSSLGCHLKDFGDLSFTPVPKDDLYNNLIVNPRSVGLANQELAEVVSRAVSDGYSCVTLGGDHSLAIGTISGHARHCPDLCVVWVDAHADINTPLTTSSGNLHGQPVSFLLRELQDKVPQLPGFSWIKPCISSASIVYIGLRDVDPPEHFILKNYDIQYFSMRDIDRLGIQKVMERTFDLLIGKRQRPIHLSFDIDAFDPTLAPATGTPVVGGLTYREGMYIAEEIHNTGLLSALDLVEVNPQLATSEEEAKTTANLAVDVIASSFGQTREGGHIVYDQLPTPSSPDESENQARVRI

[5] = molecular target: T3, Proteasome subunit beta (Trypanosoma cruzi) (UniProt O96673); assay: Trypanosoma cruzi proteasome chymotrypsin-like activity (TcProtChymo) assay.; note: in the data most compounds retested in dose-response had high values; assay type: functional; settings: 9.37 µM
T3 sequence (whole entry): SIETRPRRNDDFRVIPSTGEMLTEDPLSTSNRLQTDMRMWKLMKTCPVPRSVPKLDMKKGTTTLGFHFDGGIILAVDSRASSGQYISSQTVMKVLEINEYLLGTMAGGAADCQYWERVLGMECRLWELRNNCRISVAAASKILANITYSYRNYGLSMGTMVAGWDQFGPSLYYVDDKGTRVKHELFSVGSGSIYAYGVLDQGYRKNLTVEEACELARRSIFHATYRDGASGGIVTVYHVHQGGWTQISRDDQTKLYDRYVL

Homo sapiens = species on record: Homo sapiens; assay: To identify inhibition of the IFN signalling (Jak-Stat) pathway via expression of an eGFP reporter gene under the control of an IFN-stimulated response element (ISRE) containing MxA promoter.; assay type: functional; settings: 30 µM
[6] = molecular target: T4, Tyrosyl-tRNA synthetase, putative (Trypanosoma cruzi (strain CL Brener)) (UniProt Q4DSP6); assay: Trypanosoma cruzi tyrosyl tRNA synthetase (TcYRS) _High Tyrosine SOP; assay type: functional; settings: 30 µM; note: in the data most compounds retested in dose-response had high values
T4 sequence (whole entry): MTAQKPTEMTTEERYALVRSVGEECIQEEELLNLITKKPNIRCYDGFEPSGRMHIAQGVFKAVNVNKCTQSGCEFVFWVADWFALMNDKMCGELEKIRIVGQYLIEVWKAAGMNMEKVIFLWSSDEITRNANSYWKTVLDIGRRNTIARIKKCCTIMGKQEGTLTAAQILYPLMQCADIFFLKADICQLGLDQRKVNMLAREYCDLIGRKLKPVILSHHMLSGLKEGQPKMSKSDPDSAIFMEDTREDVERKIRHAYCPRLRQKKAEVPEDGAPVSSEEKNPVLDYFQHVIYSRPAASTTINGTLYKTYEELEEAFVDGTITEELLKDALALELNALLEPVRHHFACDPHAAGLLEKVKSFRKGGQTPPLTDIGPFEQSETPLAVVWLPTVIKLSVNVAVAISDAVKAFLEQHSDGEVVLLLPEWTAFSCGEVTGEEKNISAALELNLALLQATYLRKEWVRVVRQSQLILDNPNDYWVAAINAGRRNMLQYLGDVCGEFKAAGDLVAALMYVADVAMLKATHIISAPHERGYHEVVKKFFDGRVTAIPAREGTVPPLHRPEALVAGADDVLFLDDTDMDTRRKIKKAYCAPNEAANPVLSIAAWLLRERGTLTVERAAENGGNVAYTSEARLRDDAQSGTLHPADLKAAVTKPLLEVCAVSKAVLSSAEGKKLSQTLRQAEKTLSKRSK

[7] = molecular target: T4, Tyrosyl-tRNA synthetase, putative (Trypanosoma cruzi (strain CL Brener)); assay: Trypanosoma cruzi tyrosyl tRNA synthetase (TcYRS) SOP; assay type: functional; settings: 30 µM
[8] = molecular target: Chromo domain-containing protein 1 (Saccharomyces cerevisiae (strain ATCC 204508 / S288c) (Baker's yeast)) (UniProt P32657); assay: ScCHD-1 Enzyme Inhibition Assay; assay type: functional; settings: 30 µM; note: in the data most compounds retested in dose-response had high values
Chromo domain-containing protein 1 (Saccharomyces cerevisiae (strain ATCC 204508 / S288c) (Baker's yeast)), sequence (P32657 whole entry, the tested form may be a part): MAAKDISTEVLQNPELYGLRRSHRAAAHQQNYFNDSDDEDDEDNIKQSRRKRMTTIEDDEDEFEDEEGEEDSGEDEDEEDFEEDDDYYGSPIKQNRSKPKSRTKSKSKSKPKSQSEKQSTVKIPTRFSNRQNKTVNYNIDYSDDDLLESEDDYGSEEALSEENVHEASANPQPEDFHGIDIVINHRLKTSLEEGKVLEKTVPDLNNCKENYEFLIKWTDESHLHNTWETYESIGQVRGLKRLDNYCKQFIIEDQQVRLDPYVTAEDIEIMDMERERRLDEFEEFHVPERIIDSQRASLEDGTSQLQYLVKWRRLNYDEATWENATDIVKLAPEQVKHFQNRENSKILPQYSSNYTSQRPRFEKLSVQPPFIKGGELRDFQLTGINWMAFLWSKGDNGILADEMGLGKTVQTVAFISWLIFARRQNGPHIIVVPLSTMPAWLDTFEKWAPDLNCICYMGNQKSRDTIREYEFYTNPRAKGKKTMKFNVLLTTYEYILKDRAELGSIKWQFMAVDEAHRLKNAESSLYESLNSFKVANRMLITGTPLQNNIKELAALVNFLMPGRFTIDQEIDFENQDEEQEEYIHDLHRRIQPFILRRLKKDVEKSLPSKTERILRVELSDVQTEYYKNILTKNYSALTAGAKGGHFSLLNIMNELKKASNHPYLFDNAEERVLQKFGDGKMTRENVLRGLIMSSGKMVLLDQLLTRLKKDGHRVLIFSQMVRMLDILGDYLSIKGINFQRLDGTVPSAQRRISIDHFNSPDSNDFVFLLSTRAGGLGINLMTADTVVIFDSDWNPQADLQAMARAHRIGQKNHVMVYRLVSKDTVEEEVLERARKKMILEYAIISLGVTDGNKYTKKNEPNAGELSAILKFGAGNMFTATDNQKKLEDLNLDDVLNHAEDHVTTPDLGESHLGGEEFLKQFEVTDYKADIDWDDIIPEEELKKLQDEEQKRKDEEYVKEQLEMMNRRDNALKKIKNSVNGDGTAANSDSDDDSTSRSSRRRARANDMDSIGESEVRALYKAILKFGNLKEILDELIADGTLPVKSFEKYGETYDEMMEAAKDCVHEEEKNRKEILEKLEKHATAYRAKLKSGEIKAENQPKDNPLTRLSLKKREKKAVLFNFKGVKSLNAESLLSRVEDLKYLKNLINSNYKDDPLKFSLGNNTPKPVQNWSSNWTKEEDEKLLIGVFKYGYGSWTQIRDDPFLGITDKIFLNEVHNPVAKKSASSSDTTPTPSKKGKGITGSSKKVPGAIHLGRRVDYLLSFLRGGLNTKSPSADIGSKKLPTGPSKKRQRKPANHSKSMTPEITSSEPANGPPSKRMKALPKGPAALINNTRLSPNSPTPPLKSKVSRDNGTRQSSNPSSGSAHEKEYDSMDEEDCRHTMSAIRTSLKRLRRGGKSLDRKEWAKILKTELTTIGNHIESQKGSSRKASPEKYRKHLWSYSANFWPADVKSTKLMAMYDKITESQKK

SMILES	Percent Effect [1] [%]	Percent Effect [2] [%]	Percent Effect [3] [%]	Percent Effect (Trypanosoma cruzi) [%]	Percent Effect [4] [%]	Percent Effect [5] [%]	Percent Effect (Homo sapiens) [%]	Percent Effect [6] [%]	Percent Effect [7] [%]	Percent Effect [8] [%]
CCOCC1CC2(CCN(C(=O)c3ccccn3)CC2)CO1 (stereo not given)	-5.71	-1.3	4.48	-0.876	-3.64	9.44	-3.04	1.58	2.56	-2.76
Cc1noc(C)c1CN1CCN(Cc2nccn2C)CC1	-3.95	2.67	3.64	-1.81	-0.444	13.7	-5.05	6.84	7.69	-11.9
CC(C)c1cc(N2CCN(c3ccc(O)cc3)CC2)n2nccc2n1	-0.0494	5.41	0.937	-0.873	5.25	19.7	0.905	27.1	34.1	-3.77
O=C(CC1CC1)N1C[C@@H]2CCN(c3cnccn3)C[C@@H]2C1	-1.69	14.3	4.05	1.69	0.913	5.06	16.8	5.8	15	-3.72
